# Source: PubChem BioAssay AID504333 (National Center for Advancing Translational Sciences (NCATS), 2011)
# Screen size: about 360,000 compounds; about 16,000 (4.4%) were called active. Where a call stands in place of a potency, no number is given. Roughly 9% stayed inconclusive and do not appear here. This is one part of a sample in which actives are shown more often than they occur. Calls come from the whole dose curve; as a rule, active = well fitted inhibition curve with a large enough effect; inconclusive = small, poorly fitted or top-dose-only effect; inactive = no such curve, though single readings can be large or run the other way.
# Target: Bromodomain adjacent to zinc finger domain protein 2B (Homo sapiens) (UniProt Q9UIF8)
# Assay: qHTS Assay for Inhibitors of BAZ2B; note: nearly all actives have a fitted effect of over 60% in size
# Settings: AlphaScreen BAZ2B-H3K14Ac peptide displacement; series mostly up to 114 µM
# Method in brief: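 In this displacement format the biotinylated H3(5-23) peptide acetylated at Lys14 serves as ligand at 50 nM, with BAZ2B at 50 nM in PBS pH 7.4 containing 0.01% Tween-20. Donor and acceptor beads are 10 ug/mL final.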
# Potency is the fitted concentration of half-maximal effect.
# Sequence of Bromodomain adjacent to zinc finger domain protein 2B (Homo sapiens) (Q9UIF8 whole entry, looked up, the tested form may be a part): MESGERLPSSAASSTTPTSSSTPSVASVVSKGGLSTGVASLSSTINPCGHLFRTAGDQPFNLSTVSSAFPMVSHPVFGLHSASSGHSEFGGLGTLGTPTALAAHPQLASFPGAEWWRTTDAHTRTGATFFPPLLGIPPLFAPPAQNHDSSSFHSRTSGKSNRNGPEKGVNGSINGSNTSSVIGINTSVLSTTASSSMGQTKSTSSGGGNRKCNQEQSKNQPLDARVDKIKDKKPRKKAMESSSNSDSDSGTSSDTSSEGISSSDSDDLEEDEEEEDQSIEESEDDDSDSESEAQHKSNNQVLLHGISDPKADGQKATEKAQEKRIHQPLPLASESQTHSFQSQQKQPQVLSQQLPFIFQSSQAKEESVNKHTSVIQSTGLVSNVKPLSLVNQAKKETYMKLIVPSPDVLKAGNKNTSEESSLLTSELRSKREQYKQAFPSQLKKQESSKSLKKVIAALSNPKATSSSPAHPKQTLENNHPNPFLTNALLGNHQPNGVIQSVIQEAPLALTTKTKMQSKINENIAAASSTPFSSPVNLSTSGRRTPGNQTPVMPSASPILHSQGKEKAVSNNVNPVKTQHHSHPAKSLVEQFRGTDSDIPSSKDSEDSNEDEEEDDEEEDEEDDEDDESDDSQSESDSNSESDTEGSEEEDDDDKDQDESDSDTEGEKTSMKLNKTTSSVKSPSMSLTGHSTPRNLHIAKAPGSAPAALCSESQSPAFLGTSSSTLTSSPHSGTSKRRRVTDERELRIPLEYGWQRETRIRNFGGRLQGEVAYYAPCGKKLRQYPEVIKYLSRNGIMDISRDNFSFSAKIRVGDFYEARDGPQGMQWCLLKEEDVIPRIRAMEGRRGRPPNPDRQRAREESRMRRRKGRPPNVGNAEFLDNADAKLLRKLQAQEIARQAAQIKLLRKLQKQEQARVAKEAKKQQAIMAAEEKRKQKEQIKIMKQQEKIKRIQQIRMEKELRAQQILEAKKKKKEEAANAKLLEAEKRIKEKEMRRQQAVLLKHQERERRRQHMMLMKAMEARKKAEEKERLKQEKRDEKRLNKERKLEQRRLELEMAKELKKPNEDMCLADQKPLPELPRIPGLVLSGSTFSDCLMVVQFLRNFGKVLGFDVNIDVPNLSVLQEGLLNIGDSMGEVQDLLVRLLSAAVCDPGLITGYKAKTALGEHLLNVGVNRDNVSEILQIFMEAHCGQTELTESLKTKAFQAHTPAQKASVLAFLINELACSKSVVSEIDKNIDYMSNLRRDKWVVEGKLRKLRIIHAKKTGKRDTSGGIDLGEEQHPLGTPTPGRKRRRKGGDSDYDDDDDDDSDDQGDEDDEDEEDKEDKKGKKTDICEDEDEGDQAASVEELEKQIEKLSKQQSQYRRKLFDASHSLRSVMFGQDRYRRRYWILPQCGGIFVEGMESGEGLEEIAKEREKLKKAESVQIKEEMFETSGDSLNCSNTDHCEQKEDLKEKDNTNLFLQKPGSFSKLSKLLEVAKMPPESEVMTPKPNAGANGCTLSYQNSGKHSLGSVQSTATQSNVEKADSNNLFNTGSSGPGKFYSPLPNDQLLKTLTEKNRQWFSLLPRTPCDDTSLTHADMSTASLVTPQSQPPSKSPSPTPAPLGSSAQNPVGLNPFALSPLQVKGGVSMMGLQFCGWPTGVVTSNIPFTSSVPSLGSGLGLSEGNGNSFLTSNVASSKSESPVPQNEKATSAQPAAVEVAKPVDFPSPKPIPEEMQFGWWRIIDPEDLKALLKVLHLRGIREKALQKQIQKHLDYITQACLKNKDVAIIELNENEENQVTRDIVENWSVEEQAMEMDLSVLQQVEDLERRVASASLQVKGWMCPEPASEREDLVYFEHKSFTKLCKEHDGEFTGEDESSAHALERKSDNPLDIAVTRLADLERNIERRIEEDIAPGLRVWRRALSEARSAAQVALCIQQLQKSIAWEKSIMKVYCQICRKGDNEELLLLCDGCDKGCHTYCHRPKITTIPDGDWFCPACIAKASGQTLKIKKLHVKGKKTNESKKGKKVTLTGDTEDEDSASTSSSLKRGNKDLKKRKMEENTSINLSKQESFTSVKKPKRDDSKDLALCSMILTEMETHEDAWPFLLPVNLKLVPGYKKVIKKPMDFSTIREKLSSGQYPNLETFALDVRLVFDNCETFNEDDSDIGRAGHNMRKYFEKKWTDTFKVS
row,SMILES,Potency
1,CSc1ccc(C2c3c(oc4ccccc4c3=O)C(=O)N2CCCN2CCOCC2)cc1 (stereo not given),inactive
2,Cc1ccc(C)n1-c1nnc(N2CCC(C(=O)NCc3ccccc3Cl)CC2)s1,inactive
3,Cc1cccc(NC(=O)c2ccc3nc(C(C)C)oc3c2)c1C,inactive
4,CCCCCCn1nnc2sc(-c3ccccc3)cc2c1=O,inactive
5,Cc1ccc(NC(=O)c2oc3ccccc3c2NC(=O)Cc2cccs2)cc1,inactive
6,Cc1cc(-c2ccc(C)c(S(=O)(=O)Nc3ccc(S(N)(=O)=O)cc3)c2)on1,inactive
7,CCc1cnc2c(c1SCC(=O)c1ccccc1)c(=O)n(C)c(=O)n2C,inactive
8,CCC(=O)N1CCc2cc(Br)cc(S(=O)(=O)NCc3ccc(Cl)cc3)c21,inactive
9,COc1ccc(NC(C(=O)Nc2cccc(C(C)=O)c2)c2ccccc2)cc1 (stereo not given),50.1 µM (active)
10,COc1ccccc1Cn1c(CO)nc2ccccc21,inactive
11,CCOc1cccc(NC(=O)CSc2ncc(-c3ccc(Cl)cc3)[nH]2)c1,inactive
12,O=C(NCc1ccc2c(c1)CCN2C(=O)c1ccccc1)Nc1cc(F)ccc1F,inactive
13,COc1cccc2cc(-c3nc(Cl)c4c5c(sc4n3)CC(C)CC5)c(=O)oc12 (stereo not given),inactive
14,COCCNC(=O)c1ccc2c(c1)N(Cc1cccc(Cl)c1)C(=O)c1ccccc1S2(=O)=O,inactive
15,COc1ccc(OCc2ccc(-c3nc(C#N)c(N4CCN(c5ccccc5)CC4)o3)o2)cc1,inactive
16,COc1ccc(-c2cc(-c3nc(-c4cc(OC)c(OC)c(OC)c4)no3)[nH]n2)c(OC)c1,inactive
17,Cc1nn(-c2ccc(F)cc2)c(-n2cccc2)c1C(=O)N1CCN(c2ccccc2)CC1,inactive
18,COc1ccc(S(=O)(=O)N(CC(=O)N/N=C/c2ccccc2C(=O)O)c2ccccc2OC)cc1,inactive
19,Cc1ccc(C2=N/C(=C\c3ccc(OS(=O)(=O)c4ccc(C)cc4)cc3)C(=O)O2)cc1,inactive
20,COc1cc(/C=C2\C(=N)N3N=C(CC(=O)N4CCOCC4)SC3=NC2=O)cc(OC)c1OC,inactive
21,COc1ccccc1-c1noc(-c2ccc(NCc3ccccc3)c([N+](=O)[O-])c2)n1,inactive
22,CN(C)CCCN(C(=O)c1ccc(S(=O)(=O)N2CCCc3ccccc32)cc1)c1nc2ccc(F)cc2s1,28.2 µM (active)
23,COc1ccccc1Nc1nc(N)nc(CN(C)C2CCCCC2)n1,10 µM (active)
24,COc1cc(OC)c2ccc(=O)oc2c1C(CCN1CCN(c2ccccc2)CC1)c1ccc2c(c1)OCO2 (stereo not given),25.1 µM (active)
25,Cc1ccc(NC(=O)c2cc3ccccc3o2)cc1,inactive

row,SMILES,Potency
1,Cc1cc(/C=C2/SC(=O)N(CC(=O)N3CCCC3)C2=O)c(C)n1C,inactive
2,Cc1ccc(N(CC(=O)NCc2ccc(Cl)cc2)S(=O)(=O)N(C)C)cc1,inactive
3,Cc1ccc2cccc(NC(=O)c3cccc4ccccc34)c2n1,inactive
4,CC(=O)c1cc(-c2ccccc2)[nH]c1N1CCCC1,inactive
5,CCOc1cccc(CNC(=O)c2ccc(N3CCCC3)c(NC(=O)Nc3ccccc3CC)c2)c1,inactive
6,CCc1ccc(NC(=O)c2cc(S(=O)(=O)NC3CCCCCC3)ccc2F)cc1,inactive
7,CN=C1S/C(=C\c2c(OC)cc(OC)cc2OC)C(=O)N1C,inactive
8,CCC(=C/c1sc2ccc3ccccc3c2[n+]1C)/C=C1\Sc2ccc3ccccc3c2N1C,50.1 µM (active)
9,Cc1ccc(F)cc1S(=O)(=O)N1CCC(c2nc3ccccc3s2)CC1,inactive
10,COc1ccc(Nc2nc(=O)[nH]nc2C)cc1,inactive
11,COc1ccccc1CN1CCCC(N2CCN(c3ccc(F)cc3)CC2)C1 (stereo not given),inactive
12,Cc1cc(C)cc(NC(c2nnc(-c3cccc(F)c3)o2)c2ccc(F)cc2Cl)c1 (stereo not given),inactive
13,CCn1c(C)c(C)c2cc(C(=O)NCCc3cc(OC)ccc3OC)ccc21,31.6 µM (active)
14,CC(C)NC(=O)C1CCC(Cn2c(=O)c3sccc3n(Cc3ccc(F)cc3)c2=O)CC1 (stereo not given),inactive
15,O=C(Nc1nc2c(s1)CCCC2)c1ccccc1F,inactive
16,Cc1ccc(NC(=O)CSc2nc(CSc3ccc(C)cc3)cc(=O)[nH]2)cc1,inactive
17,CCOC(=O)c1ccccc1NC(=O)CSc1nc2ccccc2c(=O)[nH]1,inactive
18,COc1ccccc1CNC(=O)CCCCn1c(=O)c2ccccc2n(CC(=O)Nc2cc(Cl)ccc2C)c1=O,inactive
19,COc1ccc(-c2nc(CN3CCC(C(=O)NCc4ccccc4)CC3)c(C)o2)cc1OC,inactive
20,CC(C)Cn1c(-c2ccc(S(=O)(=O)N3CCOCC3)cc2)csc1=Nc1cc(Cl)ccc1Cl,inactive
21,CCOc1ccc(Nc2ncnc3scc(-c4ccc(OC)cc4)c23)cc1,inactive
22,CCOC(=O)C(Cc1ccc(N)cc1)N1C(=O)c2ccccc2C1=O (stereo not given),inactive
23,Cc1ccc(CCNC(=O)c2ccc3c(c2)N(Cc2cc(C)ccc2C)C(=O)c2ccccc2S3=O)cc1 (stereo not given),inactive
24,COc1ccc(C2C(C(C)=O)=C(O)C(=O)N2CCc2c[nH]c3ccccc23)cc1 (stereo not given),56.2 µM (active)
25,COc1ccc(N2CCN(C(=O)c3c(C)oc4nc(C)nc(N5CCCC5)c34)CC2)cc1,inactive

row,SMILES,Potency
1,Cc1cccc(C)c1NC(=O)CSc1ccc([N+](=O)[O-])cn1,inactive
2,COc1ccc(Cl)cc1NC(=O)CSc1nc(=O)[nH]c2c1CCCC2,inactive
3,Fc1ccc(-c2nc(Nc3cccc(Cl)c3)nc3c2COc2ccccc2-3)cc1,inactive
4,Cc1cccc(-c2nc(SCc3ccc(Br)cc3)n3[nH]c(=O)cc3n2)c1,inactive
5,COc1ccc(Cc2nnc(N/N=C/c3ccccc3O)[nH]c2=O)cc1OC,6.31 µM (active)
6,COc1ccc(-c2cn3ccc(C)cc3n2)cc1,inactive
7,O=C(O)c1cccc(N=NN2CCCCCC2)c1,inactive
8,Cc1sc2nc(CSCC(=O)Nc3c(Cl)cccc3Cl)[nH]c(=O)c2c1C,inactive
9,COc1ccc(OCCCn2c(C)nc3cc(C)c(C)cc32)cc1,inactive
10,COc1ccc(S(=O)(=O)NCC(c2ccc(N(C)C)cc2)N2CCc3ccccc32)cc1OC (stereo not given),11.2 µM (active)
11,COc1ccccc1-c1nnc(NC(=O)c2cccc(N3C(=O)CCC3=O)c2)o1,25.1 µM (active)
12,COc1ccccc1-c1nnc(C2CCN(C(=O)c3ccc(Cl)cc3)CC2)o1,inactive
13,CCC(CC)C(=O)N1CCN(c2cccc(C)c2C)CC1,inactive
14,CC(=O)Nc1ccc(S(=O)(=O)N2CCN(c3ccccc3)CC2)cc1,inactive
15,CC(=O)N1CCN(CC(c2ccccc2)c2ccccc2)CC1,inactive
16,CCc1nnc(NS(=O)(=O)c2ccc(NC(=S)NC(=O)c3cccs3)cc2)s1,inactive
17,COc1ccc(N2CCN(C(=O)C3CCN(C(=O)c4ccccc4Cl)CC3)CC2)cc1,inactive
18,C/C(=C/c1ccccc1)C(=O)N1CCN(c2ccccc2)CC1,56.2 µM (active)
19,O=C(O)c1ccccc1N=N/C(=N/Nc1cc(S(=O)(=O)O)ccc1O)c1ccccc1,11.2 µM (active)
20,Cc1csc(NC(=O)C2=COCCO2)n1,inactive
21,O=C(CN1CCCC1)N1CCN(c2ccccc2)CC1,inactive
22,O=C(COc1ccc(Cl)cc1)Nc1ccccc1OCc1cc(=O)n2ccccc2n1,inactive
23,Cc1cc(C)cc(OCC(=O)Nc2nc(-c3ccc(F)cc3)ns2)c1,inactive
24,O=C(NCCCn1ccnc1)c1cc2c(s1)CCCC2,56.2 µM (active)
25,COc1cc(/C=N/O)cc(Br)c1OCc1cccc(Cl)c1,inactive

row,SMILES,Potency
1,COc1ccc(N2CCN(c3ccc([N+](=O)[O-])nc3)CC2)cc1,inactive
2,Cc1c(CCC(=O)N[C@@H](CC(C)C)C(=O)O)c(=O)oc2c(C)c3oc4c(c3cc12)CCCC4,inactive
3,CCOc1ccc(C(=O)c2cn(Cc3ccc(F)cc3)c3ccc(F)cc3c2=O)cc1,inactive
4,O=C1N/C(=C/c2cccs2)C(=O)N1Cc1ccc(F)cc1,inactive
5,Cc1ccc(NC(=O)c2cccnc2C(=O)Nc2ccc(C)cc2)cc1,inactive
6,CCOC(=O)C1Sc2[nH]c(=O)sc2C(c2ccc(Cl)cc2)C1C(=O)OCC (stereo not given),50.1 µM (active)
7,CNC(=O)c1cccc2nc3ccccc3nc12,50.1 µM (active)
8,Cc1ccc(C)c(Cn2c(=O)n(CCC(=O)NCc3ccc4c(c3)OCO4)c(=O)c3sccc32)c1,inactive
9,CC(CC(=O)N1CCN(c2ccccc2)CC1)c1ccccc1 (stereo not given),inactive
10,O=C(Nc1ccc2nc(SCC(=O)N3CCCc4ccccc43)sc2c1)c1ccc(F)cc1,inactive
11,COc1ccc(N(Cc2ccc(N(C)C)cc2)C(=O)c2ccc(S(C)(=O)=O)cc2)cc1,39.8 µM (active)
12,Cc1ccc(-n2cnc3cc(C(=O)NCCC4=CCCCC4)ccc32)cc1Cl,inactive
13,CCOCCCNC(=O)c1ccc2nc(CCc3ccccc3)oc2c1,inactive
14,Cc1cccc(N2CCN(c3ccc(NC(=O)/C=C\C(=O)O)cc3)CC2)c1,35.5 µM (active)
15,COc1cccc(/C=C2\SC(=N)N(c3ccc(F)cc3)C2=O)c1,inactive
16,COC(=O)C1=C(C)N(C(C)c2ccccc2)C(=O)/C1=C\c1ccco1 (stereo not given),20 µM (active)
17,Cn1c(COc2ccc(Cl)cc2)nc2ccccc2c1=O,50.1 µM (active)
18,CCc1ccc2oc(-c3ccc(C)c(NC(=O)/C=C/c4ccco4)c3)nc2c1,inactive
19,CN(C)S(=O)(=O)c1cccc(-c2nn(-c3ccccc3)cc2/C=C2\SC(=S)N(CC(=O)O)C2=O)c1,50.1 µM (active)
20,O=c1[nH]n(-c2ccc([N+](=O)[O-])cc2)c(=O)c2ccccc12,inactive
21,Cn1nnnc1SCCCNCc1ccc(Cl)cc1,inactive
22,COc1ccc(CCNC(=O)c2cc3cccc4c3n2CC(C)S4)c(OC)c1OC (stereo not given),inactive
23,Cc1ccnc(SCC(N)=O)n1,inactive
24,COc1cc2c(cc1O)[C@H](Cc1ccc(Oc3cc(C[C@@H]4NCCc5cc(OC)c(O)cc54)ccc3O)cc1)NCC2,39.8 µM (active)
25,Cc1ccc(C(=O)NC(=S)Nc2ccccc2C)cc1,89.1 µM (active)
